Measured values from the supplement of paper PMC6555819.

Key:
Experiment in all cases: PBM binding z-score (relative to random genomic background probes); higher = stronger binding; sequences stand for … in GC…GCGATTGACAGCGTAGAATGAAGG
[1] = test system: FXR:RXRa (NR concentration 270 nM, RXRa partner concentration 90 nM)
Summary of the method: (§1)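 Custom Agilent 4×180K protein-binding microarrays carried double-stranded probes, each with a 34-nt variable region. These regions held direct-repeat seeds, single-nucleotide variants, half-site ablations and random human genomic background sequences. Ligand-free nuclear receptor dimers were incubated on the arrays for 1 h, antibodies against each partner (one per run) detected binding, and scanned fluorescence was regression-normalized. Binding z-scores take the random background probes as reference.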

[2] = test system: LXRa:RXRa (NR concentration 270 nM, RXRa partner concentration 90 nM)
Summary of the method: as §1

[3] = test system: LXRa homodimer (NR concentration 270 nM)
Summary of the method: as §1

[4] = test system: LXRb:RXRa (NR concentration 270 nM, RXRa partner concentration 90 nM)
Summary of the method: as §1

[5] = test system: LXRb homodimer (NR concentration 270 nM)
Summary of the method: as §1

[6] = test system: PPARa:RXRa (NR concentration 270 nM, RXRa partner concentration 90 nM)
Summary of the method: as §1

[7] = test system: PPARg:RXRa (NR concentration 180 nM, RXRa partner concentration 90 nM)
Summary of the method: as §1

[8] = test system: PPARg:RXRa 270nM:90nM, anti-RXR (NR concentration 270 nM, RXRa partner concentration 90 nM)
Summary of the method: as §1

[9] = test system: PPARg:RXRa 30nM:10nM, anti-RXR (NR concentration 30 nM, RXRa partner concentration 10 nM)
Summary of the method: as §1

[10] = test system: PPARg:RXRa 90nM:30nM, anti-RXR (NR concentration 90 nM, RXRa partner concentration 30 nM)
Summary of the method: as §1

[11] = test system: PPARg:RXRa DBDmut IVT, anti-RXR (DBD mutation: RXRa K156A/R161A, NR concentration 270 nM, RXRa partner concentration 90 nM)
Summary of the method: as §1

[12] = test system: PPARg:RXRa IVT, anti-PPARg (NR concentration 270 nM, RXRa partner concentration 90 nM)
Summary of the method: as §1

[13] = test system: PPARg DBDmut:RXRa IVT, anti-PPARg (DBD mutation: PPARg1 K132A/R137A, NR concentration 270 nM, RXRa partner concentration 90 nM)
Summary of the method: as §1

[14] = test system: PPARg DBDmut IVT, anti-PPARg (DBD mutation: PPARg1 K132A/R137A, NR concentration 270 nM)
Summary of the method: as §1

[15] = test system: PPARg homodimer (NR concentration 180 nM)
Summary of the method: as §1

[16] = test system: PXR:RXRa (NR concentration 270 nM, RXRa partner concentration 90 nM)
Summary of the method: as §1

[17] = test system: PXR homodimer (NR concentration 270 nM)
Summary of the method: as §1

[18] = test system: RARa:RXR (NR concentration 270 nM, RXRa partner concentration 90 nM)
Summary of the method: as §1

[19] = test system: RARa homodimer (NR concentration 270 nM)
Summary of the method: as §1

[20] = test system: RARb:RXRa (NR concentration 270 nM, RXRa partner concentration 90 nM)
Summary of the method: as §1

Sequence	PBM binding z-score [1]	PBM binding z-score [2]	PBM binding z-score [3]	PBM binding z-score [4]	PBM binding z-score [5]	PBM binding z-score [6]	PBM binding z-score [7]	PBM binding z-score [8]	PBM binding z-score [9]	PBM binding z-score [10]	PBM binding z-score [11]	PBM binding z-score [12]	PBM binding z-score [13]	PBM binding z-score [14]	PBM binding z-score [15]	PBM binding z-score [16]	PBM binding z-score [17]	PBM binding z-score [18]	PBM binding z-score [19]	PBM binding z-score [20]
TCATATAGGGAAAAGGTGAAAGTCGGTGTGGTAA	1.4	1.47	0.577	1.64	0.109	4.56	7.27	7.61	6.66	8.2	3.91	3.56	0.616	0.751	1.68	1.21	0.873	2.17	1.17	1.9
ATCTCTGGGTAACAAGTTCAGTGAAAGAGAGGAC	0.503	0.668	0.353	0.819	0.98	1.7	1.62	1.83	0.953	1.5	2.93	2.94	0.76	0.979	1.27	1.87	1.92	0.922	1.24	1.75
CCTCGGAGGACAACAGGAGGTTAGAGCTGCCAGA	-0.155	-0.0847	-0.064	-0.556	-0.957	-0.226	0.177	-0.821	-0.597	-0.982	-0.279	-0.491	-1.7	-1.73	-0.214	-0.222	-0.363	-0.127	-0.352	1.32
ACTTACGGGTCAACGAGGTTATAGCCCGCGTATA	6.28	4.99	0.779	4.32	0.557	5.47	4.98	5.37	2.01	4.01	3.54	3.99	0.579	0.364	2.12	5.03	2.93	4.97	-0.101	4.03
ACAGACAGGTGAGTCAAGGTAACTCAGCTGGACG	1.06	-0.203	-0.155	-0.37	-0.551	0.333	0.647	-0.164	-0.257	-0.347	0.393	0.646	-0.696	-0.663	-0.248	0.238	-0.645	0.569	-0.253	0.669
AATACAGGCTCATCGTAGGCCAGAGTACGCACAG	-0.253	-0.407	-0.211	-0.712	-0.726	-0.569	0.784	-0.256	-0.133	-0.254	-0.148	-0.0891	0.24	-0.0374	-0.257	-0.568	-0.37	-0.622	0.466	-0.11
CCTTTCGGGTCACTGACAGGTTATAGCATTTGGA	5.71	4.35	0.279	3.33	0.0515	5.09	3.95	4.25	1.43	3.06	3.4	3.43	0.931	0.0693	2.97	3.79	0.121	4.74	0.858	4.04
TAGCCTAGGTCATGGGCCAGTATACCACGCGAAC	4.32	3.28	0.195	2.24	-0.333	4.04	3.78	3.66	0.829	2.59	1.08	2.99	0.0326	-0.324	1.77	1.62	-0.133	2.54	-0.386	3.7
GCATATAGGTAATACAAGGCGAAAGTCCGATTGT	0.229	0.00213	0.175	-0.106	-0.482	0.752	0.874	0.503	0.39	0.229	4.13	2.28	0.423	0.106	0.176	0.00476	-0.179	0.458	-0.221	-0.0161
GGAACGAGGGTATTCGAGTTGATAGCATGGCGAT	0.27	2.1	-0.446	-0.313	-1.2	-0.309	0.371	-0.244	-0.476	-0.646	0.383	0.201	-0.0387	-0.595	-0.648	1.19	-0.17	0.11	-0.18	-0.145
AGTCAAAGTTCAGGAAGAGGTAACGTAAAGCACG	3.92	3.76	0.911	2.07	0.602	3.54	4.98	4.92	1.98	3.88	0.106	2.18	0.684	0.616	2.21	2.84	0.943	3.04	0.831	4.45
TGCCAAAGTTCAAAGGTAACGTAAGTATCCACAC	7.28	6.4	4.65	4.85	1.81	5.9	7.61	7.16	4.42	6.78	-0.203	3.58	0.542	1.37	4.73	6.14	4.67	7.24	1.95	5.19
TAGCTTAGGTCATTCAGGGGCCAGTATAGAAAGC	4.82	4.33	0.984	3.31	1.67	3.69	1.38	2	0.369	1.11	1.24	1.84	0.465	1.33	2.5	2.96	0.636	4.06	0.433	3.88
CTTCCAAGGTCAGCAGGTCAGTGAAAGCGACGTG	5.62	4.48	0.986	3.24	0.067	4.87	3.78	4.64	1.14	3.27	3.41	3.82	-0.278	-0.339	3.61	3.42	0.858	4.68	1.77	5.26
